This passage reports outcome and AC50 results from PubChem BioAssay (EPA / NIEHS).

For orientation: AC50 means the concentration at which the activity in the assay is half-maximal.

The structures appear in SMILES notation. Results filed as inconclusive are left out. Calls of active or inactive are those of the source. The calls were made as follows, unless noted: active = hit-call score of the fitted dose curve at least 0.9, where 1 is the maximum; inactive = score below 0.9.

Experiment [1] is described as follows: ATG_TAL_CIS: Attagene CIS-FACTORIAL HepG2 Assay for human TAL Basal Promoter (AID 2282966).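 Also: background control endpoint measuring basal TAL promoter reporter mRNA not a specific factor.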 The conditions noted are these: HepG2 Attagene cis-factorial TAL promoter reporter; actives raise or lower the signal. Put shortly:
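HepG2, transient MRTU transfection, 24 h compound exposure; RNA → oligo(dT) RT → PCR → 6-FAM primer extension → HpaI digest → CE fluorescence. Bidirectional curve fit vs DMSO. Background-control readout.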

Experiment [2] can be described thus: ATG_TGFb_CIS: Attagene CIS-FACTORIAL HepG2 Assay for human Transforming Growth Factor (TGF) (AID 2282967). Particulars: HepG2 Attagene CIS TGFb reporter, mRNA transcription; actives raise or lower the signal. A digest of the protocol: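 HepG2 cells transiently transfected with cis-promoter-driven multiple reporter units measure endogenous TF activity; reporter mRNA quantified at 24 h by RT-PCR, FAM labeling, HpaI digestion and capillary electrophoresis. Bidirectional fit vs DMSO.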

Experiment [3] can be described thus: ATG_VDRE_CIS: Attagene CIS-FACTORIAL HepG2 Assay for human Vitamin D Receptor Element (VDRE) (AID 2282968). The conditions noted are these: HepG2 VDRE cis-reporter transcription, actives raise or lower the signal. A digest of the protocol: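 Readout is VDRE-driven reporter mRNA reflecting endogenous factor activity in human HepG2 cells, sampled 24 h post-dose. Quantification used labelled RT-PCR products separated by capillary electrophoresis; bidirectional analysis relative to DMSO.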

The target in experiment [4] is X-box-binding protein 1 (Homo sapiens) (UniProt P17861). The experiment can be described thus: ATG_Xbp1_CIS: Attagene CIS-FACTORIAL HepG2 Assay for human X-box Binding Protein 1 (XBP1) (AID 2282972). Particulars: HepG2 XBP1 cis-element reporter, Attagene multiplex; actives raise or lower the signal. Put shortly:
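Reporter transcripts were quantified by RT-PCR with fluorescent primer extension and capillary electrophoresis after 24 h chemical exposure. Cells: transiently transfected HepG2 carrying cis-regulated reporter constructs; data fitted bidirectionally relative to DMSO.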

Experiment [5] addresses Oxysterols receptor LXR-alpha (Homo sapiens) (UniProt Q13133). The experiment can be described thus: ATG_LXRa_TRANS: Attagene TRANS-FACTORIAL HepG2 Assay for human Liver X Receptor alpha (LXRa) (AID 2282980; active = hit-call score of the fitted dose curve at least 0.9, where 1 is the maximum). Particulars: HepG2 Attagene TRANS reporter, LXRa transactivation. A digest of the protocol:
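Read-out: reporter transcript levels by RT-PCR plus capillary electrophoresis, fluorescence intensity. Transiently transfected HepG2, exogenous NR-GAL4 chimera, GAL4-UAS reporters; 24 h compound exposure. Activity = increase over DMSO negative control.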

Experiment [6] has as its target Oxysterols receptor LXR-beta (Homo sapiens) (UniProt P55055). As to the kind of experiment: ATG_LXRb_TRANS: Attagene TRANS-FACTORIAL HepG2 Assay for human Liver X Receptor beta (LXRb) (AID 2282981; active = hit-call score of the fitted dose curve at least 0.9, where 1 is the maximum). Particulars: HepG2 Attagene TRANS GAL4-LXRb reporter, mRNA. A digest of the protocol: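 After 24 h chemical treatment of transfected HepG2 cells carrying exogenous NR-Gal4 chimeras, reporter mRNA was quantified by fluorescent RT-PCR and capillary electrophoresis; activity taken as increase over DMSO controls.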

Experiment [7] in a line: ATG_M_06_TRANS: Attagene TRANS-FACTORIAL HepG2 Assay for M06 Transcription Factor (Internal Marker) (AID 2282983; active = hit-call score of the fitted dose curve at least 0.9, where 1 is the maximum). Particulars: HepG2 Attagene TRANS M06 internal marker reporter. Put shortly:
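Read-out: fluorescent reporter cDNA fragments resolved by capillary electrophoresis after RT-PCR and HpaI cut. Source cells were HepG2 carrying transfected multi-reporter GAL4 constructs, dosed 24 h. Increase over DMSO control analysed.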

Experiment [8] in a line: ATG_M_32_TRANS: Attagene TRANS-FACTORIAL HepG2 Assay for M32 Transcription Factor (Internal Marker) (AID 2282984; active = hit-call score of the fitted dose curve at least 0.9, where 1 is the maximum;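 also: transcript level of a background control reporter unit measured by RT-PCR and capillary electrophoresis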). The conditions noted are these: HepG2 Attagene TRANS M32 internal marker reporter. Put shortly: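 Internal background reporter in transfected HepG2: after 24 h chemical exposure, RNA reverse-transcribed, reporter cDNA amplified, fluorescently labelled and HpaI-cut, then sized by capillary electrophoresis. Gain of signal fitted against DMSO control.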

The target of experiment [9] is Nuclear receptor subfamily 4 group A member 2 (Homo sapiens) (UniProt P43354). As to the kind of experiment: ATG_NURR1_TRANS: Attagene TRANS-FACTORIAL HepG2 Assay for human Nuclear Receptor Related Protein 1 (NURR1) (AID 2282985; active = hit-call score of the fitted dose curve at least 0.9, where 1 is the maximum). Particulars: HepG2 Attagene TRANS reporter, mRNA readout. Put shortly: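 Reporter transcript induction, measured by RT-PCR with fluorescent labelling, HpaI digestion and capillary electrophoresis, after 24 hr dosing of human HepG2 cells transiently expressing an exogenous NR-Gal4 fusion with GAL4-UAS-driven reporters; DMSO as baseline.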

For experiment [10], the target named is Transcriptional activator Myb (Homo sapiens) (UniProt P10242). As to the kind of experiment: ATG_Myb_CIS: Attagene CIS-FACTORIAL HepG2 Assay for human Myeloblastosis (Myb) Proto-Oncogene Transcription Factor (AID 2282986). The conditions noted are these: HepG2 Attagene CIS-FACTORIAL Myb reporter transcription; actives raise or lower the signal. Put shortly: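 Using HepG2 liver cells bearing transiently transfected cis-promoter reporter constructs, the assay measures induction or loss of reporter mRNA after 24 hours of dosing. Detection used fluorescently labeled RT-PCR products separated by capillary electrophoresis.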
Transcriptional activator Myb (Homo sapiens), sequence (P10242 whole entry, looked up): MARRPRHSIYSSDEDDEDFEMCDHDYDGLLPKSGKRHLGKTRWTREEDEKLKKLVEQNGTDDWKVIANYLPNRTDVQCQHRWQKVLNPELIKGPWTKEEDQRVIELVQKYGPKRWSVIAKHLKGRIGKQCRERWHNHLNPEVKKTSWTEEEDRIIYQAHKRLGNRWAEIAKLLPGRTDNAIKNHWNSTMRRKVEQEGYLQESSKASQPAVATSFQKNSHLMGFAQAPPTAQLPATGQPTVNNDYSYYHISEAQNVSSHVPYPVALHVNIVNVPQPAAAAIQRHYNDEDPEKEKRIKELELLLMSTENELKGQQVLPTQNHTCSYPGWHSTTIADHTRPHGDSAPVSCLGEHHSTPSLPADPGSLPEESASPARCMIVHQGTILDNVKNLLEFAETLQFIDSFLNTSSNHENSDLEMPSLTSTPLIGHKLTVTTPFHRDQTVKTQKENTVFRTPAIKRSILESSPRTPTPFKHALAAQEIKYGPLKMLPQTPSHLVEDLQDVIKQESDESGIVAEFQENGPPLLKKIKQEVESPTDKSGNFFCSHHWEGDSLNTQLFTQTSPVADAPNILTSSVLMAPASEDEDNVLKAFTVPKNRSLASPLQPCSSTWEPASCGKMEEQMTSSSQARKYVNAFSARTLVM

The target of experiment [11] is Nuclear respiratory factor 1 (Homo sapiens) (UniProt Q16656). The experiment can be described thus: ATG_NRF1_CIS: Attagene CIS-FACTORIAL HepG2 Assay for human Nuclear Respiratory Factor 1 (NRF1) Orphan Gene (AID 2282987). The conditions noted are these: HepG2 NRF1 cis-element reporter, Attagene multiplex; actives raise or lower the signal. Put shortly: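 Reporter mRNA induction or loss in HepG2 cells after 24 h dosing; cis-regulated reporter constructs report endogenous transcription-factor activity. Quantified by RT-PCR/capillary electrophoresis fluorescence, DMSO-referenced.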
Nuclear respiratory factor 1 (Homo sapiens), sequence (Q16656 whole entry, looked up): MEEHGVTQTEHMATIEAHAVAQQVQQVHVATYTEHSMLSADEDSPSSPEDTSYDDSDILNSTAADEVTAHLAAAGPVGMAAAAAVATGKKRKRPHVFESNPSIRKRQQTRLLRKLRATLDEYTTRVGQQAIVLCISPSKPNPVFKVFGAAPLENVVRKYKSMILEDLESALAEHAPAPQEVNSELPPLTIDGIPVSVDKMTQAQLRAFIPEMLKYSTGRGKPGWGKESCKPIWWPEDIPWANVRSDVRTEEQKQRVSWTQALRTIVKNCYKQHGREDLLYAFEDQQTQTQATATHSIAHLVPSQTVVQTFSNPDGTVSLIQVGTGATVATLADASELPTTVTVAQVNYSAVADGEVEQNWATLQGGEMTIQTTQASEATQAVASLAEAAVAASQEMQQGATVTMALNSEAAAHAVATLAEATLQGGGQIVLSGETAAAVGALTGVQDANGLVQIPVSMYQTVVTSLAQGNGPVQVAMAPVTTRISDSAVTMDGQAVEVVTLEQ

Experiment [12] can be described thus: ATG_GAL4_TRANS: Attagene TRANS-FACTORIAL HepG2 Assay for GAL4 (Internal Marker) (AID 2282976; active = hit-call score of the fitted dose curve at least 0.9, where 1 is the maximum). Particulars: HepG2 Attagene TRANS GAL4 internal marker reporter. Put shortly:
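RT-PCR/capillary electrophoresis readout of reporter mRNA. HepG2, transient MRTU transfection (GAL4-UAS reporters), 24 h compound exposure. Background-control endpoint, positive direction vs DMSO baseline.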

Experiment [13] deals with Bile acid receptor (Homo sapiens) (UniProt Q96RI1). As to the kind of experiment: ATG_FXR_TRANS: Attagene TRANS-FACTORIAL HepG2 Assay for Farnesoid X Receptor (FXR) (AID 2282979; active = hit-call score of the fitted dose curve at least 0.9, where 1 is the maximum;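 also: hits raise reporter mRNA above DMSO so AC50 marks FXR activation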). Particulars: HepG2 Attagene TRANS FXR-GAL4 reporter transcription. Put shortly:
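Read-out: fluorescent reporter transcripts quantified by capillary electrophoresis after RT-PCR of total RNA. Source cells were HepG2 transiently carrying chimeric NR-GAL4 plus GAL4-UAS reporter units, dosed 24 h. Activity fitted upward relative to DMSO baseline.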

Experiment [14] deals with Glucocorticoid receptor (Homo sapiens) (UniProt P04150). As to the kind of experiment: ATG_GR_TRANS: Attagene TRANS-FACTORIAL HepG2 Assay for human Glucocorticoid Receptor (GR) (AID 2282978; active = hit-call score of the fitted dose curve at least 0.9, where 1 is the maximum;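 also: activators score as hits since higher reporter transcript over DMSO is fitted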). Particulars: HepG2 Attagene TRANS GR reporter, mRNA transcription. A digest of the protocol: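 Transiently transfected HepG2 cells express chimeric NR-GAL4 proteins acting on GAL4-UAS reporter units. Compounds are applied for 24 h. mRNA induction over DMSO is measured by capillary electrophoresis.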
Glucocorticoid receptor (Homo sapiens), sequence (P04150 whole entry, looked up, the tested form may be a part): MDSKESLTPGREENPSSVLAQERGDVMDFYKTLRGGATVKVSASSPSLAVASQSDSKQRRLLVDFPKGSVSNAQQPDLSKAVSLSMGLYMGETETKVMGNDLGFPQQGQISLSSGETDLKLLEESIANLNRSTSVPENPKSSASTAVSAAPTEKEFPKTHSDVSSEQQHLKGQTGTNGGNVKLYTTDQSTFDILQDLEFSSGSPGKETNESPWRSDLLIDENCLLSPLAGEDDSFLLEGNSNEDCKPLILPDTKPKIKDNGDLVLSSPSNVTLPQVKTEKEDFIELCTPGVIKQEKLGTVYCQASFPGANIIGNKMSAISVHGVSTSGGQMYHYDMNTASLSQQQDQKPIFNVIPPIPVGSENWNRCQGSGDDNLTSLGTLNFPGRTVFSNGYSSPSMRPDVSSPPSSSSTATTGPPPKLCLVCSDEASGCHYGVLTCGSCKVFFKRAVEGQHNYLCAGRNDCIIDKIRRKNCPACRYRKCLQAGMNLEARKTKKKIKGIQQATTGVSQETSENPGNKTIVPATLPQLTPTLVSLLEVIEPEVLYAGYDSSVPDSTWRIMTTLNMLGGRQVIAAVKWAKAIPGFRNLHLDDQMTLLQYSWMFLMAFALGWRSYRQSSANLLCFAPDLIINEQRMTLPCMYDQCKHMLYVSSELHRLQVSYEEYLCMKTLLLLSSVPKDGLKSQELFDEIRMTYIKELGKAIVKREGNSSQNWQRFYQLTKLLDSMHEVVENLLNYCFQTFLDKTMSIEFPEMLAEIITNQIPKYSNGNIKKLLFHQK

Experiment [15] addresses Hepatocyte nuclear factor 4-alpha (Homo sapiens) (UniProt P41235). As to the kind of experiment: ATG_HNF4a_TRANS: Attagene TRANS-FACTORIAL HepG2 Assay for human Hepatocyte Nuclear Factor 4 alpha (HNF4a) (AID 2282982; active = hit-call score of the fitted dose curve at least 0.9, where 1 is the maximum). Particulars: HepG2 HNF4a transactivation reporter, mRNA readout. A digest of the protocol:
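Activity of an exogenous HNF4a–Gal4 fusion scored as induced GAL4-UAS reporter transcripts after 24 h chemical exposure of transfected human HepG2 cells. Read-out via RT-PCR with 6-FAM labelling and capillary electrophoresis; rise over DMSO baseline.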

The target in experiment [16] is Nuclear receptor subfamily 1 group I member 3 (Homo sapiens) (UniProt Q14994). The experiment can be described thus: ATG_CAR_TRANS: Attagene TRANS-FACTORIAL HepG2 Assay for human Constitutive Androstane Receptor (CAR) (AID 2282969; active = hit-call score of the fitted dose curve at least 0.9, where 1 is the maximum;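 also: activators raise reporter mRNA above DMSO so AC50 marks induction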). The conditions noted are these: HepG2 Attagene TRANS-FACTORIAL CAR reporter. A digest of the protocol: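 Signal is reporter mRNA induction relative to DMSO, measured 24 h after dosing by RT-PCR with fluorescent primer extension and capillary electrophoresis. Human HepG2 liver cells carried transiently transfected chimeric NR-Gal4/GAL4-UAS reporter constructs.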
Nuclear receptor subfamily 1 group I member 3 (Homo sapiens), sequence (Q14994 whole entry, looked up, the tested form may be a part): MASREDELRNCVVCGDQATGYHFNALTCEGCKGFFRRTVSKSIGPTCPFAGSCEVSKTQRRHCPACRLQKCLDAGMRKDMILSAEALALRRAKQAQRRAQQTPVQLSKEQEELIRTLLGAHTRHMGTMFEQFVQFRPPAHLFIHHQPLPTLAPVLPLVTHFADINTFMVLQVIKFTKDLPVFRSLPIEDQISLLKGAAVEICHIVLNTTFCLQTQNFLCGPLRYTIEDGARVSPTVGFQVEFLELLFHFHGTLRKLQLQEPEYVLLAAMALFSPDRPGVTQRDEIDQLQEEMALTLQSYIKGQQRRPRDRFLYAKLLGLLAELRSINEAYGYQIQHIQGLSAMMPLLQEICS

Experiment [17] concerns the target Estrogen receptor (Homo sapiens) (UniProt P03372). As to the kind of experiment: ATG_ERa_TRANS: Attagene TRANS-FACTORIAL HepG2 Assay for human Estrogen Receptor alpha (ERa) (AID 2282970; active = hit-call score of the fitted dose curve at least 0.9, where 1 is the maximum). The conditions noted are these: HepG2 Attagene TRANS ERa GAL4 reporter, mRNA. A digest of the protocol:
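Reporter mRNA induction after 24 hours, detected by fluorescent RT-PCR and capillary electrophoresis, gives the read-out. Cells are HepG2 transiently transfected with GAL4-UAS reporter transcription units responding to chimeric NR-Gal4. Activity is taken as gain of signal over DMSO baseline.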

Experiment [18] in a line: ATG_M_19_TRANS: Attagene TRANS-FACTORIAL HepG2 Assay for M19 Transcription Factor (Internal Marker) (AID 2282974; active = hit-call score of the fitted dose curve at least 0.9, where 1 is the maximum). Particulars: HepG2 Attagene TRANS-FACTORIAL M19 internal marker reporter. A digest of the protocol:
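Multiplexed TRANS format: HepG2 liver cells bearing transient GAL4-UAS reporter units, chemical treatment 24 h, reporter transcripts quantified by RT-PCR plus capillary electrophoresis. DMSO defines baseline.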

Oxysterols receptor LXR-beta (Homo sapiens), sequence (P55055 whole entry, looked up, the tested form may be a part): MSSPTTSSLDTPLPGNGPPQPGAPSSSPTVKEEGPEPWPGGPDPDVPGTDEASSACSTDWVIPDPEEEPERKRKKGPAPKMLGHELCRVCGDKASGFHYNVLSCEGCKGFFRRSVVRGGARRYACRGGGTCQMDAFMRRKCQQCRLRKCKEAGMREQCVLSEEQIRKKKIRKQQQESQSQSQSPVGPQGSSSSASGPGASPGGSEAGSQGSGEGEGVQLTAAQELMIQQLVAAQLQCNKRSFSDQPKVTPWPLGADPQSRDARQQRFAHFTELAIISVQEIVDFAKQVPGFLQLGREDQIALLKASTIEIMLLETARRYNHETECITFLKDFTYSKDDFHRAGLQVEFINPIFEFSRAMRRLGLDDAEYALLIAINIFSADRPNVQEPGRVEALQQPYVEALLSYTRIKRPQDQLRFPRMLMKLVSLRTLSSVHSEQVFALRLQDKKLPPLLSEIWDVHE
X-box-binding protein 1 (Homo sapiens), sequence (P17861 whole entry, looked up): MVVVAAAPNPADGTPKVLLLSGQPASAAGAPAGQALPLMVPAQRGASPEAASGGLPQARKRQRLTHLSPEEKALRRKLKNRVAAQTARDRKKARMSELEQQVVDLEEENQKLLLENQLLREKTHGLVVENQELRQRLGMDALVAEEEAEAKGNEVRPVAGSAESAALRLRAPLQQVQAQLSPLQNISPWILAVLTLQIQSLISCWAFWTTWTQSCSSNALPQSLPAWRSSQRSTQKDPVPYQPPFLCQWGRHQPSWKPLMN
Hepatocyte nuclear factor 4-alpha (Homo sapiens), sequence (P41235 whole entry, looked up, the tested form may be a part): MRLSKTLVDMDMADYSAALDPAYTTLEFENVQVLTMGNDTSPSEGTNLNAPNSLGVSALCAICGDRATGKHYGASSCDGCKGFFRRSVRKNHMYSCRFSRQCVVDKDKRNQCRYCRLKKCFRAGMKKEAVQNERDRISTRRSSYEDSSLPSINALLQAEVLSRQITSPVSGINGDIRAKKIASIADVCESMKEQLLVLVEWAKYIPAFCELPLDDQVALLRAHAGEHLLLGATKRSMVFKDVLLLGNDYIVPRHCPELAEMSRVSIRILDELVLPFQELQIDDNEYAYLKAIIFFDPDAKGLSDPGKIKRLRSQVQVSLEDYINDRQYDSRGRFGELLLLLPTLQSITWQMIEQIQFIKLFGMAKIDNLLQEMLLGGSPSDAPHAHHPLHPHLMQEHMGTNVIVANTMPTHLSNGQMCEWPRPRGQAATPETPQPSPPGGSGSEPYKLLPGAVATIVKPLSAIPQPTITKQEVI
Oxysterols receptor LXR-alpha (Homo sapiens), sequence (Q13133 whole entry, looked up, the tested form may be a part): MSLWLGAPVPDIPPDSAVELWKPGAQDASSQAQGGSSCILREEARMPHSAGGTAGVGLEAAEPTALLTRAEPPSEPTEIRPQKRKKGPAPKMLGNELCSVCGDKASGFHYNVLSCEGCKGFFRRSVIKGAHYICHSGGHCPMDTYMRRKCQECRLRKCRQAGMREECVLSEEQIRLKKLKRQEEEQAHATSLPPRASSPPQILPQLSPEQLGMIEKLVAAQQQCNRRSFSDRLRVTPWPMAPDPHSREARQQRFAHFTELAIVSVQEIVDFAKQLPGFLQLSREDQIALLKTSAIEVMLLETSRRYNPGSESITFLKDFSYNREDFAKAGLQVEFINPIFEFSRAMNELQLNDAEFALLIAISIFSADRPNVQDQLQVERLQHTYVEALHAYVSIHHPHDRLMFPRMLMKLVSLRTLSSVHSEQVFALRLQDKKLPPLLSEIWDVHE
Estrogen receptor (Homo sapiens), sequence (P03372 whole entry, looked up, the tested form may be a part): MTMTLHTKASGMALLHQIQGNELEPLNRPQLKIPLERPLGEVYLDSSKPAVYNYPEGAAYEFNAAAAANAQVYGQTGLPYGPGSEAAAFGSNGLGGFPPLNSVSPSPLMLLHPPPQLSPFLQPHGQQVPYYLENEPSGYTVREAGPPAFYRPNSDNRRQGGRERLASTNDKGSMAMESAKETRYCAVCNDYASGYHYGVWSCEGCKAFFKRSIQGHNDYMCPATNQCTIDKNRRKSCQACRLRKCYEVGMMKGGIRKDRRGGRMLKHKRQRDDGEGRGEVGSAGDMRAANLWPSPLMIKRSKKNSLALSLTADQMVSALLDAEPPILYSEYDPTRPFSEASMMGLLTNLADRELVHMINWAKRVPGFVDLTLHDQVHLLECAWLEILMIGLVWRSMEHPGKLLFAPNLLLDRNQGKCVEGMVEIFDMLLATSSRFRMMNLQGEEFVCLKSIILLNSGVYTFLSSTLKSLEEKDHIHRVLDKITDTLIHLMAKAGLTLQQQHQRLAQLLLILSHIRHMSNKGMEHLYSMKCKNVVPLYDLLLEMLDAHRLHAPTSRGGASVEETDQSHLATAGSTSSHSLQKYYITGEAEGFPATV
Bile acid receptor (Homo sapiens), sequence (Q96RI1 whole entry, looked up, the tested form may be a part): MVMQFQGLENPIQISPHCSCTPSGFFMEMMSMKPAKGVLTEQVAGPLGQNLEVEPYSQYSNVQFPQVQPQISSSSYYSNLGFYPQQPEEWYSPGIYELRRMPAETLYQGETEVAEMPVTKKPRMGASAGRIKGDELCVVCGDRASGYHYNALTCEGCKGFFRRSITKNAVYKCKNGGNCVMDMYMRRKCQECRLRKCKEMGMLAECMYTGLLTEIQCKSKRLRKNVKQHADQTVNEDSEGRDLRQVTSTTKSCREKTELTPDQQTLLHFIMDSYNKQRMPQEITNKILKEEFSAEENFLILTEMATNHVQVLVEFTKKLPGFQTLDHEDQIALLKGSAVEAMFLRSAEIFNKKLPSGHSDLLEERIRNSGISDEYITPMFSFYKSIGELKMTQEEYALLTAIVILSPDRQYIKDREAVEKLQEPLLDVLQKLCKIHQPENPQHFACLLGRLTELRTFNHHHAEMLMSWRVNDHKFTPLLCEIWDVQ

Consider `CC(C)C1CCC(O)CC1` (stereo not drawn), for which the outcome in experiment [1], in experiment [2], in experiment [3], in experiment [4], in [5] and in [6] was inactive. In addition, the result in [7], in experiment [8], in experiment [9], in [10] and in experiment [11] was inactive.
For the molecule `O=C1NC(=O)c2ccccc21`, the molecule was called inactive in experiment [1], in experiment [2], in [3], in [4], in experiment [12] and in [13]. The call in experiment [5], in [10] and in experiment [11] was inactive.
With `Cc1cccc(C)c1[N+](=O)[O-]`, the result in [1], in [2], in experiment [3], in [4], in experiment [14] and in experiment [6] was inactive. Moreover, the result in [15], in experiment [8] and in [10] was inactive.
`CC(=O)C(C)=O`: the call in experiment [1], in experiment [2], in experiment [3], in experiment [4], in experiment [14] and in [6] was inactive. Besides, the result in experiment [15], in [9], in [10] and in experiment [11] was inactive.
For `Nc1ccc(F)c([N+](=O)[O-])c1`, the call in experiment [1], in [2], in experiment [16], in experiment [17], in experiment [4] and in experiment [18] was inactive. Moreover, the outcome in experiment [12], in experiment [14], in [6], in experiment [15], in experiment [8] and in experiment [10] was inactive. Further, in experiment [11], the outcome was inactive.
Regarding `Cc1cc(C2(c3cc(C)c(O)cc3C)OS(=O)(=O)c3ccccc32)c(C)cc1O`, the call in [1], in [2], in experiment [16], in experiment [4], in experiment [18] and in [14] was inactive. The outcome in experiment [15], in experiment [7], in experiment [10] and in experiment [11] was inactive. Further, the AC50 in experiment [17] was 4.2 µM (active).
